Only some compounds are listed: those with a hit (about 1.7% of all), similar ones and a draw of the others.
LYPLA2 counter: LYPLA2 (human) inhibition in PME1 counter-screen; AID 2177; 0.38% of 320,000 active; O95372; inhibition, % at 5.9 µM; recombinant LYPLA2, FP-Rh probe fluorescence polarization;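 active = inhibition above the screen-wide mean plus 3 SD, limit set per campaign, cut at about 26% in these data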;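 also: 0% = LYPLA2 with DMSO and 100% = wells lacking LYPLA2 enzyme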
PAD4 inh: PAD4 (human) enzyme inhibition; 0.41% of 330,000 active; inhibition, % at 6.36 µM; Q9UM07; recombinant PAD4, RCA probe fluorescence polarization;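 active = percent inhibition above a cutoff equal to the mean of all tested compounds plus 3 SD, cut at about 15% in these data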;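 also: 0% = PAD4 with RCA probe and DMSO and 100% = probe without PAD4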
GSTO1 counter: counter-screen for RBBP9 inhibitors: inhibitors of human GSTO1; inhibition, % at 5.96 µM; 1.1% of 300,000 active; recombinant GSTO1, activity-based probe fluorescence polarization; AID 1974; P78417;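 active = inhibition above the campaign mean inhibition plus 3 SD, cut at about 35% in these data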;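 also: 0% = GSTO1-1 with DMSO and 100% = wells lacking GSTO1-1 enzyme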
Target sequence (P78417 whole entry, looked up): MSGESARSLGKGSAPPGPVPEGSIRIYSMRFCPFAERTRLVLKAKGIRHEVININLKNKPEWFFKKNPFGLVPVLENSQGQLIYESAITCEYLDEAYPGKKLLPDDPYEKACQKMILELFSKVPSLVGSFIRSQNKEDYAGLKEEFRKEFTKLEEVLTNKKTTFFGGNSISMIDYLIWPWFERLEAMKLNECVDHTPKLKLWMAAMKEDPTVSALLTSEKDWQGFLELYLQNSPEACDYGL
LYPLA1 inh: LYPLA1 (human) inhibition in PME1 counter-screen. O75608. recombinant LYPLA1, FP-Rh probe fluorescence polarization. inhibition, % at 5.9 µM. 0.16% of 320,000 active. AID 2174;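 active = inhibition above the mean of all tested compounds plus 3 SD, set per campaign, cut at about 14% in these data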;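 also: inhibitors block serine hydrolase probe labeling of LYPLA1 so polarization falls; 0% = enzyme with DMSO and 100% = wells lacking LYPLA1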
Target sequence (O75608 whole entry, looked up): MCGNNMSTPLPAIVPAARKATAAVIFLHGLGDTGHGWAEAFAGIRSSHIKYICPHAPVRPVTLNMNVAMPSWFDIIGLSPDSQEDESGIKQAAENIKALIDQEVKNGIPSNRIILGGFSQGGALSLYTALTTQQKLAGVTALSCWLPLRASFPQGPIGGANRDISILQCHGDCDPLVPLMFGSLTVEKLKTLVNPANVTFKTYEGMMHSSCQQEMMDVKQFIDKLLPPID
Fam108B inh: Fam108B inhibition, counter-screen for RBBP9 inhibitors | recombinant Fam108B, FP-Rh probe fluorescence polarization | inhibition, % at 9.51 µM | 0.33% of 300,000 active | AID 1947;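 active = inhibition above the screen mean inhibition plus 3 SD, computed separately per campaign, cut at about 18% in these data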;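 also: inhibitors lower polarization as less probe binds the enzyme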
PME-1 inh: PME-1 (human) inhibition; recombinant PME-1, FP-Rh probe fluorescence polarization; 0.53% of 320,000 active; inhibition, % at 5.9 µM;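 active = inhibition above the campaign mean of all compounds plus 3 SD, cut at about 26% in these data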;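 also: competitive labeling of PME-1 active site by serine hydrolase directed probe; 0% = PME-1 with DMSO and 100% = wells lacking PME-1 enzyme; inhibitors block probe labeling so polarization falls and inhibition rises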
* = called active by the depositor.

`COc1c(/C=C2/C(=O)NC(=O)N(C)C2=O)c(CCN(C)C(=O)c2ccccc2)cc2c1OCO2` gave LYPLA2 counter 2, PAD4 inh 1, GSTO1 counter 7, LYPLA1 inh 1, Fam108B inh -1 and PME-1 inh 7.
CC1CCN(c2cc(Br)c([N+](=O)[O-])cc2F)CC1 was read as LYPLA2 counter -4, PAD4 inh -3, GSTO1 counter 1, LYPLA1 inh -1, Fam108B inh 1 and PME-1 inh -6.
For Cc1cc(C(=O)OCC(=O)Nc2ccc(F)cc2)c(C)n1C1CC1 the results were LYPLA2 counter -1, PAD4 inh -1, LYPLA1 inh -1 and PME-1 inh 0.
For CN1C(=O)C(Cc2ccc3c(c2)OCO3)C(=O)N(C)C1=O the results were LYPLA2 counter 7, PAD4 inh -2, GSTO1 counter 41*, LYPLA1 inh 4, Fam108B inh 1 and PME-1 inh 6.
For CCC(C)NC(=O)c1c(N)n(CCCOC)c2nc3ccccc3nc12 (stereo not drawn) the results were LYPLA2 counter 4, PAD4 inh -5, GSTO1 counter 61*, LYPLA1 inh 0, Fam108B inh 6 and PME-1 inh 9.
COc1cc(CNCCc2c[nH]c3ccccc23)cc(OC)c1 was read as LYPLA2 counter 1, PAD4 inh -4, GSTO1 counter -5, LYPLA1 inh 3, Fam108B inh 1 and PME-1 inh 9.
Cc1cccc(NP(=O)(Oc2ccccc2)Oc2ccccc2)c1C was read as LYPLA2 counter -4, PAD4 inh -2, GSTO1 counter 4, LYPLA1 inh -1, Fam108B inh 0 and PME-1 inh 3.
`N#Cc1ccccc1Cn1cc(C(=O)C2CC2)c2ccccc21` gave LYPLA2 counter 0, PAD4 inh -1, GSTO1 counter -2, LYPLA1 inh -2, Fam108B inh 6 and PME-1 inh 63*.
Screening CCCOC(=O)c1ccc(-[n+]2c(-c3ccccc3)cc(-c3ccccc3)cc2-c2ccccc2)cc1 returned LYPLA2 counter 10, PAD4 inh -1, GSTO1 counter -2, LYPLA1 inh 1, Fam108B inh 5 and PME-1 inh 4.
Screening COC1=CC2[C@@H]3Cc4ccc(OC)c(O)c4[C@]2(CCN3C)CC1=O (stereo partly drawn) returned PAD4 inh -5.
`CCCCCn1c(NC(=O)c2ccco2)c(C(=O)OCC)c2nc3ccccc3nc21` gave LYPLA2 counter -4, PAD4 inh 7, GSTO1 counter 74*, LYPLA1 inh -5, Fam108B inh 2 and PME-1 inh 4.
COc1cc(/C=C/c2nc3ccccc3c(=O)n2-c2cccc(O)c2)ccc1O was read as LYPLA2 counter -4, PAD4 inh -4, GSTO1 counter -3, LYPLA1 inh -7, Fam108B inh 3 and PME-1 inh 36*.
Screening Cc1ccccc1NP(=O)(Oc1ccccc1F)Oc1ccccc1F returned LYPLA2 counter -2, PAD4 inh 0, GSTO1 counter -2, LYPLA1 inh -4, Fam108B inh 0 and PME-1 inh 39*.
For CN1CCN(c2ccc([N+](=O)[O-])c3no[n+]([O-])c23)CC1 the results were LYPLA2 counter -29, PAD4 inh -10, GSTO1 counter 47*, LYPLA1 inh -16, Fam108B inh -22 and PME-1 inh -28.
`COC(=O)C1=C(c2ccc3ccccc3c2)C[C@@H]2CC[C@H]1N2C(=O)N1CCCC1` gave LYPLA2 counter 3, PAD4 inh -6, LYPLA1 inh 1 and PME-1 inh 1.
`O=C(O)C(Br)CBr` (stereo not drawn) gave LYPLA2 counter -9, PAD4 inh 2, LYPLA1 inh -4 and PME-1 inh 1.
For Nc1c(C(=O)NCCN2CCOCC2)c2nc3ccccc3nc2n1Cc1ccccc1 the results were LYPLA2 counter -7, PAD4 inh -17, GSTO1 counter 4, LYPLA1 inh -4, Fam108B inh -5 and PME-1 inh 4.
Screening O=c1[nH]c(=S)[nH]c(O)c1N=Nc1cc(S(=O)(=O)Nc2ccc(Cl)cc2)ccc1Cl returned LYPLA2 counter 2, PAD4 inh -1, LYPLA1 inh -3 and PME-1 inh 41*.
For Cc1cc(Br)c(NC(=O)CN2CC=C(c3ccccc3)CC2)c(Br)c1 the results were LYPLA2 counter -5, PAD4 inh -1, GSTO1 counter -29, LYPLA1 inh -1, Fam108B inh 0 and PME-1 inh 31*.
For O=C1NC(=O)N(Cc2ccco2)C(=O)/C1=C/c1cccn1CCOc1ccccc1Cl the results were LYPLA2 counter -5, PAD4 inh -7, GSTO1 counter 11, LYPLA1 inh -4, Fam108B inh 5 and PME-1 inh 51*.
For Cc1cccc(N2C(=O)NC(=O)/C(=C/c3cc4c(cc3[N+](=O)[O-])OCO4)C2=O)c1 the results were LYPLA2 counter -3, PAD4 inh -3, GSTO1 counter 29, LYPLA1 inh -2, Fam108B inh 3 and PME-1 inh 45*.
`CC(=O)c1ccc(OC(C)C)c(Cc2c(O)[nH]c(=S)[nH]c2=O)c1` gave LYPLA2 counter 0, PAD4 inh -4, GSTO1 counter 4, LYPLA1 inh 1, Fam108B inh -2 and PME-1 inh -3.
Screening Cc1oc(-c2ccccc2)nc1CN1C(=O)CN=C(c2ccccc2)c2ccccc21 returned LYPLA2 counter -3, PAD4 inh 6, GSTO1 counter -1, LYPLA1 inh 4, Fam108B inh 1 and PME-1 inh 32*.
Screening COc1ccc(-n2c(/C=C/c3ccc(O)c(O)c3)nc3ccccc3c2=O)cc1 returned LYPLA2 counter -13, PAD4 inh -4, GSTO1 counter 26, LYPLA1 inh -13, Fam108B inh 9 and PME-1 inh 34*.
Screening CCOC(=O)[C@@H]1[C@H]2COc3ccc(Br)cc3[C@H]2N2C(=O)N(c3cccc(C)c3)C(=O)[C@]12C returned PAD4 inh 0.
O=C1NCCN2CCCC12 (stereo not drawn) was read as LYPLA2 counter 30*, PAD4 inh 1, GSTO1 counter -1, LYPLA1 inh 1, Fam108B inh -2 and PME-1 inh -4.
`COc1ccc(Cn2c(N)c(C(=O)NCc3ccco3)c3nc4ccccc4nc32)cc1OC` gave LYPLA2 counter -11, PAD4 inh -4, GSTO1 counter 53*, LYPLA1 inh -8, Fam108B inh 4 and PME-1 inh -7.
